Screening results (PubChem BioAssay)
Only some compounds are listed: those with a hit (about 14% of all), similar ones and a draw of the others.
Shiga toxin inh = A qHTS for Small Molecule Inhibitors of Shiga Toxin; Vero cells, Shiga toxin protein synthesis inhibition reporter; inhibition, % at 38.7 µM; actives 9.2% (n = 290,000); AID 2315, 2010; in the data active = inhibition mostly above about 28%, no sharp cut-off; inactive = mostly below about 43%
NS1 function inh = qHTS Assay for Inhibitors of Influenza NS1 Protein Function; Potency, µM (titrated, usually from 46.1 µM); actives 0.4% (n = 270,000); calls by dose curve; also: actives are rising curves; nearly all actives have a fitted effect of over 50% in size
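OD600 was taken as the measure of yeast growth restored by compound in an NS1-expressing S. cerevisiae strain. Cells had been washed out of glucose medium and diluted 1:100 into galactose -URA medium, pH 6.0.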
LmPK inhibitor = qHTS Assay for Inhibitors of Leishmania Mexicana Pyruvate Kinase (LmPK); Q27686; purified LmPK, Kinase-Glo ATP luminescence, 1 h; Potency, µM (highest dose often 57.5 µM), actives largely listed as inhibitors; actives 0.37% (n = 290,000); AID 1721, 2009
Target sequence (Q27686 whole entry, looked up): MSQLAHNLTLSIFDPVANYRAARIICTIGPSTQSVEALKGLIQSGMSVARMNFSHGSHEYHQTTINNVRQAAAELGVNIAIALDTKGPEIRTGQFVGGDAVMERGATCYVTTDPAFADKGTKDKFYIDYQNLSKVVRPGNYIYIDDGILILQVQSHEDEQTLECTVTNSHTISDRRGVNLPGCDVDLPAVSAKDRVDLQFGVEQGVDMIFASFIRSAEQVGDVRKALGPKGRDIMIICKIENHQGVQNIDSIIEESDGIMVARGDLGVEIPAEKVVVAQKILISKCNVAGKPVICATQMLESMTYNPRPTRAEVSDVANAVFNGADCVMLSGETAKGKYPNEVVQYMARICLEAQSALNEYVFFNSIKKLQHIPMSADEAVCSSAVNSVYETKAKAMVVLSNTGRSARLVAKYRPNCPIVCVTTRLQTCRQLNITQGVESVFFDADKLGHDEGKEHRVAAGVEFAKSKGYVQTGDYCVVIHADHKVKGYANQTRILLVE
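ATP generated from ADP (0.1 mM) and PEP (0.5 mM) by 0.1 nM LmPK over 1 h at room temperature (pH 7.2 imidazole buffer) was detected by coupled luciferase luminescence. Values were normalized to uninhibited and no-enzyme wells.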
Cycloheximide cs = Cycloheximide Counterscreen for Small Molecule Inhibitors of Shiga Toxin; cell reporter, cycloheximide protein synthesis inhibition counterscreen; max response, %; actives 12% (n = 300,000); in the data active = max response mostly above about 13%, no sharp cut-off; inactive = mostly below about 14%; also: read at 38.3 µM for the half of the compounds with a filed dose
Giardia FBPA inh = qHTS Assay for Inhibitors of Fructose-1,6-bisphosphate Aldolase from Giardia Lamblia. AID 2451, 2010. purified Giardia FBPA. Potency, µM (series often up to 59.6 µM), actives largely listed as inhibitors. actives 0.71% (n = 290,000). A8B2U2; also: nearly all actives have a fitted effect of over 55% in size
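Giardia FBPA (40 nM reagent) was preincubated 10 min at RT with compound (up to 57.5 uM final), then substrate plus GAPDH/TPI/NAD/arsenate coupling system with diaphorase/resazurin was added; resorufin fluorescence (525/598 nm) was read after 20 min.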
Hits are given with their value; - = inactive; ? = inconclusive; . = no result shown; + = active, no number; [ ] = remark or other dose. Unless noted, calls follow the shape of the dose curve; as a rule, active = well fitted curve in the direction sought with a large enough effect; inconclusive = small, poorly fitted or top-dose-only effect, or another doubt; inactive = no such curve, though single readings can be large; an effect the other way counts as inactive or inconclusive.

SMILES | Shiga toxin inh | NS1 function inh | LmPK inhibitor | Cycloheximide cs | Giardia FBPA inh
CCOC(=O)c1cnn(-c2nc(-c3ccc(C)cc3)cs2)c1C(F)(F)F | - | - | - | - | -
CN1CCCN(Cc2nc(-c3ccc(Cl)cc3)no2)CC1 | - | - | - | 29 | -
CCOC(=O)c1sc2nc(C)cc(-c3ccccc3)c2c1N | - | - | - | - | -
CCOC(=O)c1c(C)[nH]c(C(=O)OCc2ccc(F)cc2)c1C | 72 | - | - | 50 | .
Nc1ccccc1Oc1ccccc1 | - | . | . | - | -
C=CCNc1oc(-c2ccc(OC)cc2)nc1C#N | 78 | - | - | 43 | -
O=C(NC(Cc1ccccc1)C(=O)NCCc1ccccn1)c1ccccc1 (stereo unspecified) | - | - | - | - | .
CN(Cc1ccc(F)cc1)C(=O)c1cc(COc2ccc(F)cc2F)on1 | - | - | - | - | -
Clc1ccc(OCc2cc(-c3ccccc3)no2)c(Cl)c1 | 69.2 | - | - | 40.3 | -
COc1ccc2cc1Oc1ccc(cc1)CC1c3cc(c(OC)cc3CCN1C)Oc1c(OC)c(OC)c(OC)c3c1C(C2)N(C)CC3 (stereo unspecified) | - | . | . | - | ?
O=C(CCCc1ccccc1)NC12CC3CC(CC(C3)C1)C2 | . | - | - | 46 | -
Cc1cnc(CNc2ncnc3ccc(-c4ccoc4)cc23)cn1 | . | . | . | . | -
O=C1/C(=C/c2cccc3ccccc23)CCCc2ccccc21 | 51 | - | - | 29 | -
COc1ccc(-c2cc(C(=O)c3c(N)n(C)c(=O)n(C)c3=O)c3ccccc3n2)cc1OC | - | - | - | 25 | -
Cc1cccc(N2CCN(C(=O)CN3C(=O)NC(C)(C)C3=O)CC2)c1C | 74 | - | - | 31 | -
O=C(N=c1nc2ccccn2s1)c1ccccc1 | 151.6 | 11.2µM | 3.55µM | 41.3 | -
c1ccc2[nH]c(SCc3cscn3)nc2c1 | 65.0 | - | - | 35.4 | -
COc1ccc(C(=O)NCCN2CCCC2)cc1OC | - | - | - | - | -
CN1CCC(=NNC(=O)CN(c2ccc([N+](=O)[O-])cc2)S(=O)(=O)c2ccccc2)CC1 | - | - | - | - | -
CCOc1ccccc1Nc1nnc(SCC(=O)N2CCCC2)s1 | - | - | - | - | -
COc1ccc(Oc2ncc3nc(-c4ccccc4)c(=O)n(C4CC4)c3n2)cc1 | . | . | . | . | -
CCOc1ccc(C2C(C(=O)OC)=CN(C(C)c3ccccc3)C=C2C(=O)OC)cc1 (stereo unspecified) | - | - | - | - | -
COc1cc(/C=N/Nc2ccc([N+](=O)[O-])cn2)cc(OC)c1O | - | - | - | 25 | -
COCCn1nnnc1C(c1cc2cc(C)ccc2[nH]c1=O)N1CCN(C2CCCCC2)CC1 (stereo unspecified) | - | - | - | - | -
CCOC(=O)Cc1csc(NC(=O)c2ccc(C)cc2)n1 | 91 | - | - | 34 | -
SMILES | Shiga toxin inh | NS1 function inh | LmPK inhibitor | Cycloheximide cs | Giardia FBPA inh
CS(=O)(=O)Oc1ccc2c(c1)O/C(=C\c1cccnc1)C2=O | 20 | - | - | - | -
COc1ccc(-c2ccnc(SCC(=O)N3CCN(c4ccccc4)CC3)n2)cc1 | - | - | - | - | -
Cc1ccc(-c2nn3c(C)nnc3s2)cc1N | - | - | - | 15.9 | -
CCCCCc1ccc(-c2ccc(/C=C/C(=O)O)cc2)nc1 | 55 | - | - | 44 | -
Cn1c(-c2ccccc2)cnc1N | - | - | - | 29.5 | .
N/C(=N\OC(=O)CCC1CCCC1)c1ccncc1 | - | - | - | 20 | -
COc1ccc(/C=N/NC(=O)c2cc(C(C)(C)C)[nH]n2)cc1COc1ccc(F)cc1F | - | . | - | - | -
COC(CNC(=O)CN1CCN(Cc2ccc(F)cc2Cl)C1=O)OC | - | - | - | - | -
Cc1nn(-c2ccccc2)c(Cl)c1/C=N\NC(=O)c1cnccn1 | - | - | - | - | -
CC1=NC(=O)C(N=Nc2ccccc2C(=O)O)N1c1ccccc1 (stereo unspecified) | - | - | - | - | -
CC(NC(=O)C(=O)c1cn(CC(=O)N2CCOCC2)c2ccccc12)c1ccccc1 (stereo unspecified) | - | - | - | - | .
CCNc1ncc2nc(-c3cn(C)c4ccccc34)c(=O)n(C[C@H]3CCCO3)c2n1 | . | . | . | . | -
COc1ccc(NC(=O)CN2CCN(CC(=O)Nc3ccccc3OC)CC2)c(OC)c1 | - | - | - | - | -
NC(=S)N/N=C/c1ccc(-c2ccccc2)o1 | 36 | . | - | 24 | -
O=S(=O)(CCN1CCCCC1)Oc1ccc(Cl)cc1Cl | - | - | - | - | -
CCN1C(=O)C(CC(=O)Nc2ccc(F)cc2)N(Cc2cccs2)C1=S (stereo unspecified) | - | - | - | - | -
c1cncc(CNc2nc(-c3ccoc3)nc3ccccc23)c1 | . | . | . | . | -
CN(C(=O)C1CCOC1)c1nnc(-c2ccccn2)s1 (stereo unspecified) | 86 | - | - | 30 | -
COCC(=O)N(C)c1nnc(-c2ccccn2)s1 | 57 | - | - | 41 | -
Cc1ccc(C(=O)CCS(=O)(=O)c2ccc(F)cc2)cc1 | 26 | - | - | 25 | -
C#CCn1cc(Cl)cc(C(=O)Nc2ccccc2)c1=O | - | - | - | 17 | -
Cc1occc1C(=O)N/N=C/c1ccc(N(C)C)cc1 | - | - | 10µM | 22 | -
Cc1cc(C)nc(N/N=C/c2ccc3c(c2)OCCO3)n1 | 59 | - | - | 25 | -
Cc1nc2ccc(NC(=O)COc3cccc(F)c3)cc2s1 | - | - | - | 26 | -
CC[Si](CC)(CC)O[C@H]([C@@H](C)COCOC)[C@@H](C)COCc1ccc(OC)cc1 | - | . | . | - | -
SMILES | Shiga toxin inh | NS1 function inh | LmPK inhibitor | Cycloheximide cs | Giardia FBPA inh
COc1cc(/C=N/NC(=S)Nc2cccc(C(=O)O)c2)ccc1O | - | - | - | 12 | -
CNC(=O)[C@H](C)/C=C/C(NC(=O)OCc1ccccc1)c1ccc(C(=O)OC)cc1 (stereo partly specified) | . | . | . | . | -
Cc1cc(Cl)ccc1OCC(=O)Nc1ccccc1CO | 49.7 | - | - | 24.9 | -
CCOc1ccc2nc(NC(=O)c3cnc(C)cn3)sc2c1 | - | - | - | 18 | -
Cc1noc(NS(=O)(=O)c2ccc(NC(=O)CS(=O)(=O)c3ccccc3)cc2)c1C | - | - | - | - | -
COc1ccc(C(=O)/C=C2/Sc3cc4c(cc3N2C)OCO4)cc1 | - | - | - | - | -
CCC(C)(C)NS(=O)(=O)c1cc(CN2C(=O)c3cccnc3C2=O)ccc1OC | - | - | - | - | -
COCn1c(-c2ccc(OC)cc2)nc2ccccc21 | + | - | 22.4µM | 51.1 | -
O=C(CCc1ccccc1)Nc1ccc2c(c1)C(=O)OC2 | - | - | - | 10.4 | -
O=C(CN1CCN(C(=O)C2CCCO2)CC1)Nc1cc(C(F)(F)F)ccc1Cl (stereo unspecified) | - | - | - | - | -
O=c1c(-c2ccccc2)nc2cncnc2n1Cc1ccccc1 | . | . | . | . | -
